# Assay outcomes deposited in PubChem by The Scripps Research Institute Molecular Screening Center.
# Hits are enriched below; roughly 3.5% of the tested compounds scored in any of these assays.
# GPR151 activ: activates the human receptor GPR151 | PathHunter beta-arrestin GPR151 cells, luminescence | Q8TDV0 | AID 1508602 | activation, % at 11.2 µM | hit rate 1% among 650,000; in the data active = activation above about 4.9%;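 also: 0% = median of compound wells and 100% = cells with positive control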
# MITF primary: human MITF inhibition, primary screen; AlphaScreen MITF homodimerization, bead proximity signal; O75030; hit rate 0.91% among 650,000; inhibition, % at 2.6 µM; in the data active = inhibition above about 50%;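 also: 0% = vehicle wells with protein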
# FBW7 act: human FBW7 E3 ligase activation, primary screen | Q969H0 | AlphaScreen FBW7–phospho-cyclin E peptide binding, activator screen | normalized activity (activation), % at 26.1 µM | hit rate 0.13% among 650,000 | AID 1259310; in the data active = normalized activity above about 1.9%;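 also: purified mutant Fbw7 with reduced substrate affinity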
# Target sequence (Q969H0 whole entry, looked up): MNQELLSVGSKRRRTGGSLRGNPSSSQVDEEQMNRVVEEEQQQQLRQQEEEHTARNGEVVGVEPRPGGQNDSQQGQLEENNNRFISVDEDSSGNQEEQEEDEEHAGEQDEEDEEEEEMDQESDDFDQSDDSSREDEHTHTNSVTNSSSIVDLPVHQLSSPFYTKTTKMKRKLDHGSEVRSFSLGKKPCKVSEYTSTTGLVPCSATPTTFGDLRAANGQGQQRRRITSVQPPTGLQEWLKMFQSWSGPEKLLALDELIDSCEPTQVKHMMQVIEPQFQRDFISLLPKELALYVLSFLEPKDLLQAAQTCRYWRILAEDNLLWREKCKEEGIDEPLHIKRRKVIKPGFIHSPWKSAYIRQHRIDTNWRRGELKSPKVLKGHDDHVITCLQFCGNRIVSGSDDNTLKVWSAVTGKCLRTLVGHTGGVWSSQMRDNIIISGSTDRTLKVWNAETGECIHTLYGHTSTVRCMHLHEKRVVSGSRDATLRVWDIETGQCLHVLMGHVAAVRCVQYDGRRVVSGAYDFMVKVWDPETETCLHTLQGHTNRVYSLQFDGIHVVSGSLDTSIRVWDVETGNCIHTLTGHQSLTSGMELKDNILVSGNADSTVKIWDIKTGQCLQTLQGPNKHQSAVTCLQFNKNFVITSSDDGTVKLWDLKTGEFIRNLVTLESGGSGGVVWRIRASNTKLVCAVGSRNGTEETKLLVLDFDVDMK
# TEAD-YAP inh: TEAD-YAP interaction inhibition; HEK-TIYL cells, TEAD-Gal4/YAP UAS-luciferase luminescence; inhibition, % at 9.12 µM; hit rate 1.4% among 640,000; AID 1259422; in the data active = inhibition above about 32%;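 also: 0% = median of test compound wells and 100% = reference inhibitor wells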
# GPR151 conf act: confirmation of human GPR151 activators. GPR151 PathHunter beta-arrestin cells, luminescence, 90 min; % of EA-reagent control over plate median. shares compounds with GPR151 activ. AID 1508609. activation, % at 11.2 µM. 6,700 tested, under 10 active;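 active = mean percent activation across replicates above the confirmation screen cutoff of 4.91%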
# GPR119 counter: activates human GPR119 in a GPR151 counter-screen; GPR119 PathHunter beta-arrestin cells, luminescence, 90 min; 0 = compound-well median, 100 = enzyme-acceptor control; hit rate 0.3% among 6,700; AID 1508611; activation, % at 11.2 µM; shares compounds with GPR151 activ;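 active = mean percent activation in the counterscreen above 29.09%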;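 also: counterscreen on off-target GPR119 to flag nonselective hits from the GPR151 activator screen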
# An asterisk follows results filed as active; nt = no result given; ! = a repeat was not active.
SMILES,GPR151 activ,MITF primary,FBW7 act,TEAD-YAP inh,GPR151 conf act,GPR119 counter
O=C(NCCc1ccccc1)c1cccc2nccnc12,1,-11,0,-17,nt,nt
CC(C)C[C@H]1C(=O)N2CCN(C(=O)c3cccc(F)c3F)C[C@@H]2C(=O)N1C,6.6*,11,1,3,0,14
CC1C2CCCN2CCN1Cc1cccc([N+](=O)[O-])c1 (configuration not stated),9.7*,5,1,-8,-1,-9
CN1CCN(c2nc(NC3CCCCC3)c3ccccc3n2)CC1,12*,-33,0,4,0,18
O=C(N/N=C/c1ccc(Oc2ccc([N+](=O)[O-])cn2)cc1)c1cccc([N+](=O)[O-])c1,5.0*,2,0,9,0,-1
CCOc1ccc(NCC(=O)N/N=C/c2cc(OC)ccc2O)cc1,2,2,0,13,nt,nt
Cc1cc(I)ccc1NC(=O)C(C)N1C(=O)c2ccccc2C1=O (configuration not stated),2,7,0,4,nt,nt
O=c1c2ccccc2nc(SCc2c(F)cccc2Cl)n1C1CC1,5.1*,-12,0,-6,0,8
c1ccc(CSC2=NCCS2)cc1,0,-2,0,-19,nt,nt
Nc1ccc2nc(-c3ccc(Cl)cc3)[nH]c2c1,-4,17,1,-54,nt,nt
Nc1ccc2oc(-c3ccccc3Br)nc2c1,-1,6,1,25,nt,nt
COc1ccc(CN2CCN(Cc3cnc(-c4ccccc4)s3)CC2CCO)cc1C (configuration not stated),6.7*,-5,0,13,0,-4
O=S(=O)(NCCSc1nnnn1-c1ccccc1)c1ccccc1,8.7*,-1,0,-3,0,13
COc1ccc(S(=O)(=O)Nc2cccc(Br)c2)cc1C,13*,-1,0,2,1,1
O=[N+]([O-])c1cccc(/C=C/c2ccc3cccc(O)c3n2)c1,-2,8,0,-37,nt,nt
CC(=O)NCc1c(C)ncc2c1CCN(C(=O)c1cccc(-c3cccc(F)c3)c1)C2,1,-1,0,-1,nt,nt
CCc1ccc2c(c1)c1nnc(SCC(=O)NC(C)(C)C)nc1n2C,-9,16,0,-51,nt,nt
O=C(Nc1ccc(-c2ccco2)cc1)C1CCCN(C(=O)C2CCOCC2)C1 (configuration not stated),0,0,0,-4,nt,nt
CC(=O)Nc1ccccc1NC(=O)COc1ccccc1,-2,-1,0,2,nt,nt
O=S(c1cc(Cl)cc(Cl)c1O)c1cc(Cl)cc(Cl)c1O,6.9*,7,0,-6,1,4
O=C(Nc1cccc(F)c1)Nc1ccnn1C1CCN(C2CCSCC2)CC1,-3,-6,0,-5,nt,nt
COc1ccc(NC(=O)c2ccc(Br)s2)cc1OC,8.8*,0,0,-29,0,9
N#Cc1ccc(NC(=O)COC(=O)CCC(=O)c2ccc3c(c2)OCCO3)cc1,11*,-2,0,-3,6.8*,10
C/C(=N\Nc1ccc(S(N)(=O)=O)cc1[N+](=O)[O-])c1ccc(Br)cc1,3,2,0,5,nt,nt
COc1ccc(Cl)cc1NC(=O)c1cc(S(=O)(=O)N2CCCCC2)ccc1F,1,-3,0,7,nt,nt
SMILES,GPR151 activ,MITF primary,FBW7 act,TEAD-YAP inh,GPR151 conf act,GPR119 counter
COc1ccc(/C=C(\C#N)C(=O)Nc2ccccn2)cc1,5.1*,4,0,2,1,6
Cc1ccc(NC(=O)c2cccc(I)c2)cc1[N+](=O)[O-],4.9*,-15,0,-24,1,-7
Cc1ccc(NC(=O)NCC2CCCN2S(=O)(=O)c2ccc(C)cc2)cc1 (configuration not stated),5.8*,0,0,-35,-1,-18
CC(=O)N1CCc2cc(S(=O)(=O)NC(Cc3ccccc3)C(=O)N3CCCC3)ccc21 (configuration not stated),0,-5,0,5,nt,nt
CCNc1ncc(C(=O)NCCOc2ccccc2)s1,0,10,0,-49,nt,nt
Cc1ccc(CNC(=O)c2csnn2)cc1,13*,7,0,-3,1,7
COC(=O)CCC(=O)OC1(C)C(=O)C=C2C=C(C3CC3)OC=C2C1=O (configuration not stated),5.8*,17,0,nt,0,9
COc1c(C(=O)Nc2ccc(Cl)cn2)ccc2ccccc12,5.5*,11,0,-39,-1,-3
CCNC(=O)C(=O)NCC1CCCN1S(=O)(=O)c1ccccc1 (configuration not stated),7.2*,23,0,0,-1,1
CN1CCN(CCCCOc2cccc([N+](=O)[O-])c2)CC1,5.6*,-2,0,6,0,13
CC(C)(C)P(=NC(=S)Nc1ccccc1)(N1CCOCC1)N1CCOCC1,-2,0,0,2,nt,nt
O=C1CCCN1CCCNc1nc(NCc2cccc(C(F)(F)F)c2)c2ncn(-c3ccsc3)c2n1,1,11,0,4,nt,nt
COc1ccccc1CNC(=O)CN(c1cc(C(F)(F)F)ccc1Cl)S(C)(=O)=O,7.6*,3,0,-6,0,9
O=C(Nc1ccc(-c2nc3ccc(NC(=O)c4ccccc4)cc3[nH]2)cc1)c1ccccc1,1,6,0,-43,nt,nt
Cc1ccc(S(=O)(=O)Nc2ccc3c(c2)OCCOCCOCCOCCOCCO3)cc1,5.2*,-1,0,-9,-1,-8
Cc1cc(C)n(C(=O)COc2ccccc2[N+](=O)[O-])n1,5.4*,-16,0,4,0,-2
CCCCN(/C=N/S(=O)(=O)c1ccccc1)CCCC,11*,48,0,3,0,2
CCCNC(=O)C(=O)Nc1ccccc1CC,6.7*,-3,0,-3,0,-6
Cc1ccc(NC(=O)C2CC(Cl)=CCC2C(=O)O)cc1[N+](=O)[O-] (configuration not stated),18*,-6,0,9,0,-4
Cc1ccsc1/C=C(\C#N)C(=O)NCc1cccnc1,12*,-6,0,2,0,-2
O=C(COc1ccc(Cl)cc1)NC(c1ccccc1)c1c(O)ccc2ccccc12 (configuration not stated),3,1,0,-6,nt,nt
COc1cccc(/C=N\Nc2nnc3c(n2)[nH]c2c(C)cccc23)c1,-1,9,0,2,nt,nt
CCS(=O)(=O)N1CCN(Cc2cc(OC)c(O)c(OC)c2)CC1,1,37,0,9,nt,nt
c1csc(-c2[nH]ncc2CNC2CCCCC2)c1,5.1*,-3,0,3,-1,-16
Cc1ccc(OCC(=O)Nc2ccncc2)cc1C,4.9*,-4,0,7,0,3
